Test systems include NCI-H23 lung; NCI-H226 lung; NCI-H322M lung; HOP-62 NSCLC; NCI-H460 lung; HOP-92 NSCLC; NCI-H522 lung; A549/ATCC NSCLC; 786-0 renal; COLO 205 colon; DU-145 prostate; K-562 leukemia; MALME-3M melanoma; MDA-MB-231 breast; SF-268 CNS; SF-295 CNS; SF-539 CNS; UACC-257 melanoma; M14 melanoma.
What all share (assay): NCI-60 one-dose screen, 48 h (100 = growth as untreated, 0 = no growth, -100 = all killed)
Holding throughout (conditions): 10 µM unless noted

About 83,000 compounds went through this panel and 20% of them were active in at least one assay; those are over-represented in the sample as a whole.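 Single-dose data. Exposure time 48 hours. Values below 10 considered active.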 Unmarked numbers belong to inactive results. Activity calls are given as the source filed them.

With `CCC1(CC)NC(=O)c2c(c3ccc(Cl)c(Cl)c3n2C)C1C#N` (stereo not drawn), the growth in the experiment on NCI-H23 lung was 93%; with NCI-H226 lung, 95.6%; in the experiment on NCI-H322M lung, 103%; with HOP-62 NSCLC, 81.2%; in the experiment with NCI-H460 lung, 98.7%; with HOP-92 NSCLC it was 62.1%. Besides, the growth with NCI-H522 lung is 86.5%; in the experiment on A549/ATCC NSCLC, 88.6%; with 786-0 renal, 94.3%; in the experiment with COLO 205 colon it was 80.1%; in the experiment with DU-145 prostate, 123%; in the experiment on K-562 leukemia it was 91.4%. The growth was 109% in the experiment on MALME-3M melanoma; 71.2% in the experiment on MDA-MB-231 breast; 90.3% in the experiment on SF-268 CNS; 102% with SF-295 CNS; 95.4% in the experiment with SF-539 CNS; 100% with UACC-257 melanoma. Besides, the growth in the experiment with M14 melanoma is 105%.
In the case of `c1cnc2nc3c(cc2c1)oc1ccccc13`, the growth was 95.9% with NCI-H23 lung; 93.2% with NCI-H226 lung; 99.9% in the experiment with NCI-H322M lung; 108% in the experiment on HOP-62 NSCLC; 95.2% in the experiment with NCI-H460 lung; 90.3% in the experiment with HOP-92 NSCLC. The growth in the experiment on NCI-H522 lung was 89.1%; with A549/ATCC NSCLC it was 87.3%; in the experiment with 786-0 renal it was 89.4%; in the experiment with COLO 205 colon it was 109%; in the experiment on DU-145 prostate it was 103%; with K-562 leukemia, 92.4%. Further, the growth in the experiment on MALME-3M melanoma was 109%; in the experiment with MDA-MB-231 breast it was 86.3%; in the experiment with SF-268 CNS, 97.1%; with SF-295 CNS, 96.7%; in the experiment with SF-539 CNS, 93.2%; with UACC-257 melanoma, 116%. In the experiment with M14 melanoma, the growth is 105%.
Regarding `COc1c(Cl)cc(Cl)c2ccc(C=C3C(=O)NC(=S)NC3=O)nc12`, the growth in the experiment on NCI-H23 lung was 101%; with NCI-H226 lung, 100%; with NCI-H322M lung, 113%; with HOP-62 NSCLC, 93.7%; with NCI-H460 lung, 103%; in the experiment on HOP-92 NSCLC, 116%. For the same compound, the growth is 92% in the experiment with NCI-H522 lung; 104% with A549/ATCC NSCLC; -90.9% (active) with 786-0 renal; 113% with COLO 205 colon; 115% in the experiment on DU-145 prostate; 102% with K-562 leukemia. Moreover, the growth in the experiment with MALME-3M melanoma was 106%; in the experiment on MDA-MB-231 breast, 113%; in the experiment on SF-268 CNS, 99.8%; in the experiment with SF-295 CNS, 102%; in the experiment with SF-539 CNS, 101%; in the experiment with UACC-257 melanoma, 102%. Moreover, the growth in the experiment with M14 melanoma was -56.2% (active).
With `CC(=O)NCCCS(=O)(=O)O`, the growth in the experiment on NCI-H23 lung is 101%; in the experiment on NCI-H226 lung it was 119%; in the experiment on NCI-H322M lung it was 107%; in the experiment on HOP-62 NSCLC, 105%; in the experiment on NCI-H460 lung it was 101%; with HOP-92 NSCLC it was 82.2%. The growth in the experiment with NCI-H522 lung was 83.4%; in the experiment with A549/ATCC NSCLC, 114%; in the experiment on 786-0 renal, 99.6%; in the experiment with COLO 205 colon, 105%; in the experiment on DU-145 prostate, 118%; with K-562 leukemia, 94.8%. For the same compound, the growth with MALME-3M melanoma is 106%; in the experiment on MDA-MB-231 breast, 102%; in the experiment with SF-268 CNS it was 111%; in the experiment on SF-295 CNS, 94.6%; with SF-539 CNS, 99.5%; in the experiment with UACC-257 melanoma, 104%. Further, the growth in the experiment on M14 melanoma is 111%.
On to `CCN(CC)S(=O)(=O)c1cccc([N+](=O)[O-])c1`, for which the growth was 102% with NCI-H23 lung; 85.3% with NCI-H226 lung; 104% in the experiment on NCI-H322M lung; 74.5% in the experiment with HOP-62 NSCLC; 99.5% in the experiment on NCI-H460 lung; 87.9% in the experiment on HOP-92 NSCLC. The growth in the experiment on NCI-H522 lung was 72.3%; in the experiment with A549/ATCC NSCLC, 65.3%; in the experiment on 786-0 renal, 89.4%; with COLO 205 colon, 102%; in the experiment on DU-145 prostate it was 117%; with K-562 leukemia, 96%. In addition, the growth was 99.2% with MALME-3M melanoma; 105% in the experiment on MDA-MB-231 breast; 93.4% in the experiment with SF-268 CNS; 94.4% with SF-295 CNS; 98.9% in the experiment on SF-539 CNS; 67% in the experiment with UACC-257 melanoma. Besides, in the experiment on M14 melanoma, the growth was 84.9%.
With `O=c1[nH]nc(-c2ccc(Cl)cc2)cc1Cc1cccc([N+](=O)[O-])c1`, the growth in the experiment with NCI-H23 lung was 104%; in the experiment with NCI-H226 lung, 91.9%; with NCI-H322M lung it was 119%; in the experiment on HOP-62 NSCLC, 96.3%; in the experiment with NCI-H460 lung, 99.9%; in the experiment with HOP-92 NSCLC it was 44.2%. In addition, the growth was 90.6% in the experiment on NCI-H522 lung; 81.9% with A549/ATCC NSCLC; 103% with 786-0 renal; 101% in the experiment on COLO 205 colon; 98.7% in the experiment on DU-145 prostate; 94.2% in the experiment on K-562 leukemia. Moreover, the growth in the experiment on MALME-3M melanoma was 119%; in the experiment on MDA-MB-231 breast it was 72.6%; in the experiment with SF-268 CNS, 95.4%; in the experiment on SF-295 CNS, 92.4%; in the experiment on SF-539 CNS it was 98.5%; in the experiment on UACC-257 melanoma, 97%. In the experiment with M14 melanoma, the growth is 107%.
For `COc1ccc(NC(=O)c2sc3nc(C)c(C(O)c4ccc(OC)cc4)cc3c2N)cc1` (stereo not drawn), the growth in the experiment with NCI-H23 lung was 36.2%; in the experiment with NCI-H226 lung, 63.5%; in the experiment with NCI-H322M lung, 51.3%; in the experiment with HOP-62 NSCLC, 31.8%; in the experiment with NCI-H460 lung, 9.03% (active); in the experiment on HOP-92 NSCLC it was 57.6%. Besides, the growth is 5.14% (active) with NCI-H522 lung; 23% in the experiment with A549/ATCC NSCLC; 53.3% in the experiment with 786-0 renal; -6.28% (active) in the experiment with COLO 205 colon; 25.6% in the experiment with DU-145 prostate; 9.99% (active) with K-562 leukemia. Moreover, the growth is 63.7% in the experiment on MALME-3M melanoma; 22.1% with MDA-MB-231 breast; 42% with SF-268 CNS; -1.07% (active) with SF-295 CNS; -11.4% (active) in the experiment on SF-539 CNS; 60.4% with UACC-257 melanoma. Moreover, the growth in the experiment with M14 melanoma was 24.7%.

The values are drawn from PubChem BioAssay (NCI).
